Sampled rows, rich in hits. Any-hit rate of the full collection: about 4.9%.
TIM10 inh = TIM10 yeast growth inhibition; S. cerevisiae TIM10 strain growth, BacTiter-Glo luminescence, 24 h; inhibition, % at 10 µM; 1.4% of 330,000 active;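 active means inhibition of 40% or more at the single tested concentration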;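 further: wild-type TIM10 isogenic control strain grown at permissive 25 °C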
tim10-1 inh = tim10-1 yeast growth inhibition; S. cerevisiae tim10-1 ts strain growth, BacTiter-Glo, 24 h; inhibition, % at 20 µM; 2.2% of 330,000 active; AID 463190;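 active means inhibition of at least 40%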;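 further: mutant grown at 25 °C; 0% = DMSO wells with yeast and 100% = wells holding no yeast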
NALP1 yeast inh = blocks the NALP1 inflammasome reconstituted in yeast | 0.61% of 280,000 active | S. cerevisiae NALP1/ASC/caspase-1 growth, X-gal OD620, 72 h | AID 2071 | inhibition, % at 10 µM; in the data active means inhibition mostly above about 24%, no sharp cut-off; inactive means mostly below about 32%
NALP3 yeast inh = inhibitors of NALP3 inflammasome in yeast; Yeast reconstituted NLRP3/ASC/caspase-1, beta-gal luminescence, 24 h; inhibition, % at 10 µM; 0.39% of 330,000 active; AID 2825;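 active means inhibition of 50% or more; inactive means inhibition below 50%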;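 further: plate controls were induced DMSO wells for no effect and uninduced yeast grown without galactose for full effect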
tim23-1 inh = tim23-1 yeast growth inhibition; S. cerevisiae tim23-1 growth, BacTiter-Glo luminescence, 24 h; inhibition, % at 20 µM; 1.3% of 330,000 active; AID 463212;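 active means growth inhibition of the mutant yeast at or above 50%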;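 further: temperature-sensitive mutant grown at 25 °C; plate controls were DMSO-treated mutant yeast for no effect and medium wells lacking yeast for full effect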
SKKanGAS inh = SKKanGAS growth inhibition; inhibition, % at 7.5 µM; 1.3% of 300,000 active; S. pyogenes SKKanGAS, kanamycin growth, BacTiter-Glo, 6 h;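 active means mean replicate score, as percent of positive control median, at least 50; inconclusive means mean below 50 but one replicate at or above 50; inactive means mean and every replicate below 50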;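 further: strain carries kanamycin resistance gene driven by streptokinase promoter and grows in 40 µg/ml kanamycin; loss of luminescence reflects streptokinase promoter inhibition or plain growth inhibition; 0% = median of DMSO wells and 100% = positive control at its reference dose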
tim10-1 conf = confirmation of tim10-1 mutant yeast growth inhibitors; shares compounds with tim10-1 inh; S. cerevisiae tim10-1 ts strain growth, BacTiter-Glo, 24 h; inhibition, % at 20 µM; 56% of 7,400 active;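 active means inhibition of yeast growth at or above a set limit in either of two repeat tests at 20 µM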;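 further: tim10-1 mutant grown at permissive 25 °C to find synthetic lethal compounds; 0% = DMSO yeast wells and 100% = medium wells without yeast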
tim10 confirm = TIM10 yeast growth inhibition, confirmed; shares compounds with TIM10 inh; inhibition, % at 10 µM; 63% of 4,600 active; S. cerevisiae tim10 strain growth, BacTiter-Glo luminescence, 24 h;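 active means inhibition of yeast growth at or above a set limit in either of two replicates at 10 µM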;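 further: this counterscreen used the strain with wild-type TIM10; 0% = yeast with DMSO and 100% = medium wells lacking yeast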
tim23-1 confirm = tim23-1 yeast growth inhibition, confirmed; shares compounds with tim23-1 inh; S. cerevisiae tim23-1 growth, BacTiter-Glo luminescence, 24 h; inhibition, % at 20 µM; 83% of 4,400 active;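 active means inhibition above about 39% in either of two replicate wells at 20 µM, limit read from the data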;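 further: temperature-sensitive tim23-1 mutant grown at 25 °C; 0% = DMSO wells with yeast and 100% = medium wells without yeast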
* hit, by the source's call; ? = inconclusive; / = not tested or not shown.

SMILES | TIM10 inh | tim10-1 inh | NALP1 yeast inh | NALP3 yeast inh | tim23-1 inh | SKKanGAS inh | tim10-1 conf | tim10 confirm | tim23-1 confirm
C[C@H]1COC(=O)[C@H](CC(=O)OC(C)(C)C)C/C=C\C[C@H](CC(=O)N(CCO)Cc2ccccc2)C(=O)N1 | 4 | 9 | / | 13 | 7 | / | / | / | /
O=C(NNC(=O)c1ccco1)c1ccc(NS(=O)(=O)c2cccs2)cc1 | -2 | -24 | / | 15 | 1 | 1 | / | / | /
Cc1ccc(S/C=C\C(=O)c2ccccc2)cc1 | 44* | 49* | 10 | 26 | 58* | -2 | 46* | 55* | 62*
COC(=O)c1cccc2c1-c1ccccc1/C2=N/O | 33 | 59* | -7 | -25 | 65* | -14 | 38* | / | 56*
C/C(=N\NC(N)=O)c1ccccc1 | 0 | -2 | 5 | 13 | 0 | -19 | / | / | /
COc1ccc(NC(=O)c2ccc([N+](=O)[O-])o2)cc1 | 41* | 64* | -6 | 17 | 59* | 2 | 45* | 43* | 58*
CCOC(=O)CN1C(=O)/C(=C2\SC(=S)N(NC(=O)c3cccnc3)C2=O)c2ccccc21 | -11 | 12 | 6 | 12 | 12 | 3 | / | / | /
CSCCC(NC(=O)c1ccco1)C(=O)OCC(=O)N1c2ccccc2NC(=O)C1(C)C (stereo not given) | 4 | 16 | / | -8 | -3 | / | / | / | /
CC(C)n1nc(C(=O)Nc2nc3ccc(S(C)(=O)=O)cc3s2)c2ccccc2c1=O | -12 | -13 | 2 | 5 | -13 | -2 | / | / | /
COC(=O)c1ccc2[nH]c3c(c2c1)CC(C)CC3 (stereo not given) | 19 | 24 | / | -6 | 40 | 7 | / | / | /
CCN1/C(=C/c2ccc3ccccc3[n+]2CC)C=Cc2ccccc21 | 52* | 74* | 26 | 39 | 85* | 52* | 75* | 20 | 67*
O=c1oc(-c2ccco2)nc2sc3c(c12)CCCC3 | 47* | 46* | 8 | 29 | 54* | 17 | 31* | 43* | 42*
COCCC(=O)N1CCC(Oc2ccc(C(=O)NCCC3=CCCCC3)cc2)CC1 | 9 | 15 | -18 | 3 | 12 | 5 | / | / | /
Cc1cc(C)c2c(c1)/C(=C/C(=O)c1ccc(Br)s1)C(=O)N2 | 76* | 78* | 3 | 22 | 74* | 1 | 69* | 66* | 70*
CC(C)(CO)NCc1c(OCc2ccc(Cl)cc2)ccc2ccccc12 | 3 | -15 | 30 | 25 | 4 | 0 | / | / | /
Cc1cccc(-n2c(-c3csc4ccccc34)n[nH]c2=S)c1 | 38 | 45* | 15 | 17 | 51* | 2 | 30 | / | 43*
CC(=O)OCCN1C(=O)c2cccc3cc([N+](=O)[O-])cc(c23)C1=O | 11 | 14 | / | 9 | 4 | -11 | / | / | /
CCCC(=O)Nc1ccc(Sc2ccc([N+](=O)[O-])cc2)cc1 | 55* | 42* | 32 | 30 | 51* | -7 | 25 | 41* | 43*
CC1CCCCC1NC(=O)CCCn1c(=S)[nH]c2ccccc2c1=O (stereo not given) | -23 | 8 | -11 | 22 | 3 | 3 | / | / | /
COc1cccc(-c2sc3ccc(OC)cc3c2-c2ccc(OCCN3CCCC3)cc2)c1 | 12 | 40* | / | / | 70* | / | 38* | / | 46*
Cc1ccc(N=N/C(=C\O)C(=O)c2ccc(Cl)cc2)cc1 | 36 | 48* | 14 | 8 | 60* | ? | 42* | / | 63*
Cc1cccn2c(=O)c(C=O)c(N3CCCCCC3)nc12 | 22 | 46* | -2 | 3 | 58* | -2 | 43* | / | 46*
O=C(Nc1ccc(N2CCN(C(=O)c3ccc(Cl)cc3)CC2)cc1)c1ccc(Br)o1 | 0 | 34 | 20 | 12 | 12 | -1 | / | / | /
O=C(Nc1ccc2oc(-c3ccncc3)nc2c1)c1ccc([N+](=O)[O-])o1 | 53* | 45* | 7 | -11 | 69* | 6 | 68* | 75* | 79*
C/C(N)=C(/C#N)C(=O)CSc1nc2cc(Cl)ccc2s1 | 44* | 50* | 30 | 27 | 54* | -1 | 46* | 37* | 56*
SMILES | TIM10 inh | tim10-1 inh | NALP1 yeast inh | NALP3 yeast inh | tim23-1 inh | SKKanGAS inh | tim10-1 conf | tim10 confirm | tim23-1 confirm
CNC(=O)c1nnsc1S(=O)c1ccc(Cl)cc1 (stereo not given) | 77* | 70* | 93* | 41 | 52* | 44 | 68* | 73* | 51*
Cc1cc(C(c2cc(C)c(N)c(C)c2)c2ccco2)cc(C)c1N | 19 | 5 | / | 10 | 24 | 4 | / | / | /
Cc1ccccc1OCC(=O)NCCCNC(=O)c1ccco1 | 15 | -14 | 0 | -10 | 0 | 5 | / | / | /
O=C(COc1ccc(/C=C2/NC(=O)NC2=O)cc1)Nc1ccc(F)cc1 | 13 | 2 | 9 | 6 | 20 | -3 | / | / | /
CCOC(=O)C1CCCN(C(=O)c2cc3cc(OC)c(OC)cc3[nH]2)C1 (stereo not given) | -3 | 6 | 6 | 10 | 8 | 1 | / | / | /
CC(C)OC(=O)n1c(=S)oc2ccccc21 | 47* | 53* | 0 | -4 | 76* | 3 | 37* | 26 | 67*
O=C1SC(SCc2ccccc2)=N/C1=C\c1ccco1 | 43* | 57* | 18 | 10 | 54* | -11 | 40* | 49* | 58*
CCOC(=O)/C=C/C(=O)Nc1ccc(Oc2ccccc2)cc1 | 33 | 50* | 5 | -4 | 55* | -5 | 49* | / | 66*
c1ccc(-c2c(-c3ccccc3)n(Cc3ccco3)c3ncnc(NCCCn4ccnc4)c23)cc1 | 45* | 40* | 64 | 6 | -31 | 36 | 38* | 11 | /
Nc1ncnc2c1ncn2[C@@H]1O[C@H](COP(=O)(O)OP(=O)(O)OP(=O)(O)O)[C@@H](O)[C@H]1O | 70* | 84* | / | 2 | 84* | / | 80* | 68* | 87*
O=[N+]([O-])c1cnccc1Nc1ccc(F)cc1 | -25 | 9 | 6 | 15 | 11 | 8 | / | / | /
O=C(O)/C=C/C(=O)Nc1ccc(S(=O)(=O)Nc2nccs2)cc1 | 4 | -10 | 25 | 10 | 0 | 0 | / | / | /
CCOC(=O)N1CCc2c(sc(NC(=O)c3ccc(Cl)s3)c2C(N)=O)C1 | 35 | 43* | 29 | 27 | 66* | / | 46* | / | 68*
CCC(=O)NC(NC(=S)Nc1cccc2cccnc12)C(Cl)(Cl)Cl (stereo not given) | -22 | 24 | -2 | 6 | 7 | 1 | / | / | /
COc1ccnc2c1c(=O)n(Cc1cccc(Cl)c1)c(=O)n2C | 0 | 19 | 13 | 25 | 25 | 1 | / | / | /
CCOc1ccccc1N1CC(C(=O)Nc2cccc(S(=O)(=O)N3CCCCC3)c2)CC1=O (stereo not given) | -3 | 3 | 1 | -12 | 10 | 0 | / | / | /
N=c1sccn1CC(=O)Nc1cccc(Oc2ccccc2)c1 | 18 | 20 | 14 | 10 | 8 | 2 | / | / | /
